# “And” between values parts separate entries of the source, which are not always exact repeats. Equal values may be shown once. Where a name gives a salt, the structure may show the parent alone.
# Columns and labels:
# Assay in all cases: cell viability relative to vehicle control; higher = less cytotoxic
# Conditions in all cases: 10 µM
# K562 = tested on: K562
# Outline: (§1)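 CRISPR-edited SRSF2 P95 mutant and isogenic wild-type clones of four leukaemia lines were screened against Selleck bioactive, kinase and epigenetic probe libraries, with identity-inconsistent compounds removed. Compounds were acoustically dispensed into 384-well plates at a single 10 µM dose, with 2000 cells in 50 µL medium per well. After 48 h, supernatant was removed and CellTiter-Glo luminescence was read. Viability was expressed as percent of the on-plate DMSO vehicle control, analysed in Genedata Screener.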
# MARIMO = tested on: MARIMO
# Outline: as §1
# MOLM14 = tested on: MOLM14
# Outline: as §1
# OCI-AML2 = tested on: OCI-AML2
# Outline: as §1
Structure (SMILES),cell viability (K562; SRSF2 genotype: SRSF2 P95H/wt),cell viability (K562; SRSF2 genotype: SRSF2 wt/wt),cell viability (MARIMO; SRSF2 genotype: SRSF2 P95H/wt),cell viability (MARIMO; SRSF2 genotype: SRSF2 wt/wt),cell viability (MOLM14; SRSF2 genotype: SRSF2 P95H/wt),cell viability (MOLM14; SRSF2 genotype: SRSF2 wt/wt),cell viability (OCI-AML2; SRSF2 genotype: P95H/wt),cell viability (OCI-AML2; SRSF2 genotype: wt/wt)
O=C(O)c1nn(Cc2ccc(Cl)cc2Cl)c2ccccc12 [Lonidamine],97% and 107%,101%,107%,97.7%,98.1%,95.6%,99.5%,92.2%
CC[C@@H](C(N)=O)N1CCCC1=O [Levetiracetam],110% and 104%,102%,102%,109%,101%,108%,106%,106%
CCCN1CCO[C@@H]2c3cc(O)ccc3OC[C@H]21,98% and 95.8%,92.6%,97.5%,97%,104%,101%,96.5%,93.2%
COc1ccc(C=O)cc1O [Isovanillin],105% and 103%,103%,108%,108%,106%,101%,104%,98.2%
CC(=O)O[C@H]1[C@H]2[C@@H](OC(=O)Cc3ccccc3)[C@@H](C)C[C@]2(OC(C)=O)C(=O)/C(C)=C/[C@@H]2[C@H](CC[C@@]13CO3)C2(C)C [Euphorbiasteroid],63.8% and 85.5%,84.1%,111%,27.6%,46.1%,30.6%,27.2%,22.4%
COC(=O)C[C@](O)(CCC(C)(C)O)C(=O)O[C@@H]1C(OC)=C[C@]23CCCN2CCc2cc4c(cc2[C@H]13)OCO4 [Harringtonine],12.3% and 17.8%,20.6%,8.47%,4.47%,2.72%,1%,5.78%,10.9%
CCCCC(C#N)(Cn1cncn1)c1ccc(Cl)cc1 (configuration not stated) [Myclobutanil],105% and 99.5%,100%,97%,109%,93.9%,108%,92.3%,98.1%
CC(C)(C)[C@]1(O)CC2OC(=O)CC23C(=O)OC2OC(=O)[C@H](O)C231 (some centres not stated) [Bilobalide],108% and 105%,98%,96.9%,116%,104%,104%,98.1%,109%
Cc1cccc([C@H](C)c2c[nH]cn2)c1C [Dexmedetomidine HCl (Precedex)],99.1% and 101%,91%,102%,100%,102%,104%,107%,110%
C[C@H]1CCC/C=C/[C@@H]2C[C@H](O)C[C@H]2[C@H](O)/C=C/C(=O)O1 [Brefeldin A],19% and 24.5%,24.1%,9.22%,6.8%,6.71%,4.1%,4.83%,18.7%
CN1C(=O)COc2c(C(=O)NC3CN4CCC3CC4)cc(Cl)cc21 (configuration not stated) [Azasetron HCl],96.6% and 91.5%,94.9%,92.8%,98.7%,90.5%,97.3%,95.9%,94.7%
CC(=O)OC12COC1CC(O)C1(C)C(=O)C(O)C3=C(C)C(O)CC(O)(C(OC(=O)c4ccccc4)C21)C3(C)C (configuration not stated) [10-DAB (10-Deacetylbaccatin)],103% and 110%,103%,109%,108%,111%,105%,105%,98.3%
CCC(C)C(=O)O[C@@H]1[C@@H](OC(C)=O)[C@]2(C)[C@H](C(C)=O)CC[C@@]23O[C@]32CC[C@H]3C[C@@H](O[C@H]4C[C@@H](OC)[C@H](O[C@@H]5O[C@H](C)[C@@H](O)[C@@H](OC)[C@H]5O)[C@@H](C)O4)CC[C@]3(C)[C@@H]12 (some centres not stated) [Tenacissoside H],89.8% and 95.2%,97.7%,96.9%,93.2%,94.6%,93.4%,98.9%,96.7%
C[N+]1(C)[C@@H]2C[C@@H](OC(=O)[C@H](CO)c3ccccc3)C[C@H]1[C@@H]1O[C@@H]12 [Methscopolamine (Pamine)],97.7% and 84.7%,82.5%,79.5%,87.8%,82.4%,84.1%,83.2%,84.8%
COc1ccc2c(c1OC)CN1CCc3cc4c(cc3C1C2)OCO4 (configuration not stated) [Tetrahydroberberine],86.9% and 87%,81.9%,69.8%,85%,81.2%,86.6%,73%,72.8%
COc1ccc(N(C(=O)Oc2c(C)cccc2C)c2ccnc(Nc3ccc(N4CCN(C)CC4)cc3)n2)c(OC)c1,7.22% and 20.7%,6.62%,72.3%,58.7%,38.8%,35.4%,23.5%,28.6%
CCC1=C[C@H]2CN3CCc4c([nH]c5ccccc45)[C@](C(=O)OC)(C2)[C@H]13 [Catharanthine],92.4% and 94%,95.2%,81%,86.6%,87.8%,95.5%,92%,96.2%
O=c1cccc2n1C[C@@H]1CNC[C@H]2C1 [Cytisine],107% and 100%,92.9%,93.3%,107%,97.7%,102%,94.3%,104%
O=C1C2CCN(CC2)C1(CO)CO,74.5% and 85.5%,73.3%,83.6%,73.8%,34.1%,41.8%,56.2%,47%

# — the supplement of paper PMC10981050
